Assay results reported in PubChem BioAssay (EPA / NIEHS).
Several values for one entry are separate records, joined by “and”; a condition that tells them apart may be missing. Identical values can stand only once. Where a structure was tested more than once in an assay, its records may differ in their call. Activity calls are given as the source filed them. How the source made its calls: active means hit-call score of the fitted dose curve at least 0.9, where 1 is the maximum; inactive means score below 0.9.

Experiments:
[1] = read-out: Plasminogen activator inhibitor-1 (PAI1), SERPINE1 (gene 5054); assay: BSK_MyoF_PAI1: BioMAP Diversity Plus: MyoF Assay for Plasminogen activator inhibitor-1 (PAI1) Biomarker Activity (AID 2284256); conditions: primary human lung fibroblasts
Outline: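 In this multiplexed primary-cell system, fibroblasts from human lung received compound for 24 h before ELISA detection of PAI-1; overt toxicity was checked by SRB (0.1%, TCA-fixed, 560 nm) in parallel wells.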

CD69, CD69 (gene 969) = assay: BSK_IMphg_CD69: BioMAP Diversity Plus: IMphg Assay for CD69 Biomarker Activity (AID 2284257); conditions: primary human endothelial cells with macrophages
Outline: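 Readout is ELISA for CD69 in primary human venular endothelial cell/macrophage co-culture, taken at 24 h post-dosing. SRB staining of parallel cultures gauged overt cytotoxicity; signal increase versus DMSO defined activity.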

[2] = read-out: Eotaxin 3, CCL26 (gene 10344); assay: BSK_BF4T_Eotaxin3: BioMAP Diversity Plus: BF4T Assay for Eotaxin 3 Biomarker Activity (AID 2284258); conditions: primary human bronchial epithelial cells with fibroblasts
Outline: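 ELISA measurement of Eotaxin-3 after 24 h chemical exposure in a bronchial epithelial/dermal fibroblast co-culture, with DMSO as baseline. Parallel SRB staining (0.1% SRB after 10% TCA fixation, 560 nm) flagged overt cytotoxicity.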

[3] = read-out: Monocyte Chemoattractant Protein-1 (MCP1), CCL2 (gene 6347); assay: BSK_BF4T_MCP1: BioMAP Diversity Plus: BF4T Assay for Monocyte Chemoattractant Protein-1 (MCP1) Biomarker Activity (AID 2284259); conditions: primary human bronchial epithelial cells with fibroblasts
Method: BSK_BF4T is a cell-based, multiplexed-readout assay that uses bronchial epithelial cells and dermal fibroblasts, a human vascular primary cell, with measurements taken at 24 hours after chemical dosing in a microplate: 96-well plate.BSK_BF4T_MCP1 is an assay component measured in the BSK_BF4T assay. It measures MCP-1 antibody related to regulation of gene expression using ELISA technology.Data from the assay component BSK_BF4T_MCP1 was analyzed at the endpoint, BSK_BF4T_MCP1, in the positive analysis fitting direction relative to DMSO as the negative control and baseline of activity. Using a type of binding reporter, gain or loss-of-signal activity can be used to understand protein changes. To generalize the intended target to other relatable targets, this assay endpoint is annotated to the 'cytokine' intended target family, where the subfamily is 'chemotactic factor'.
The levels of cell surface (or secreted, indicated by the prefix "s") biomarker endpoints were measured by ELISA. Overt cytotoxicity to cells in confluent adherent cultures (all systems other than the BT system) was assessed by measuring total protein levels using sulforhodamine B (SRB) staining in parallel cultures at the time of biomarker measurements, indicated as SRB endpoints. For proliferation assays for adherent cell types, individual cell types are cultured at sub-confluence and relative cell numbers quantified by SRB staining at time points optimized for each system (48 h: 3C and CASM3C systems; 72 h: BT and HDF3CGF systems; 96 h: SAg system). SRB was performed by staining cells with 0.1% SRB after fixation with 10% TCA and reading wells at 560 nm.Viability and proliferation of PBMC (T cells) was quantified by Alamar Blue reduction for the SAg and BT systems. For PBMC viability (referred to as PBMC Cytotoxicity within the assay endpoint names), cells were plated (75,000/well in a 96-well plate) and then chemical samples added for 1 h before addition of activators, SEB and TSST-1 (20 ng/mL final concentration each). Cells were incubated for 90 h. Then, Alamar Blue (20 uL/well) (Invitrogen, Cat DAL1100) was added for 6 h, and the plates were read with a fluorescence microplate reader at 546/580 nm (excitation/emission). For PBMC proliferation, cells were plated and activated as above but incubated for only 16 h prior to addition of Alamar Blue. Plates were read after 6 h.

[4] = read-out: Intercellular Adhesion Molecule 1 (ICAM1), ICAM1 (gene 3383); assay: BSK_BF4T_ICAM1: BioMAP Diversity Plus: BF4T Assay for Intercellular Adhesion Molecule 1 (ICAM1) Biomarker Activity (AID 2284260); conditions: primary human bronchial epithelial cells with fibroblasts
Outline: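 ICAM-1 levels measured by ELISA after 24 h chemical treatment of bronchial epithelial cell/dermal fibroblast co-cultures, read against DMSO baseline. Overt cytotoxicity checked in parallel cultures by sulforhodamine B staining.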

[5] = read-out: Interleukin-8 (IL8), CXCL8 (gene 3576); assay: BSK_MyoF_IL8: BioMAP Diversity Plus: MyoF Assay for Interleukin-8 (IL8) Biomarker Activity (AID 2284261); conditions: primary human lung fibroblasts
Outline: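 DMSO-normalised, upward-fitted IL-8 ELISA signal; human lung fibroblasts, 24 h chemical treatment.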

CD90, THY1 (gene 7070) = assay: BSK_BF4T_CD90: BioMAP Diversity Plus: BF4T Assay for CD90 Biomarker Activity (AID 2284262); conditions: primary human bronchial epithelial cells with fibroblasts
Outline: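 CD90 levels by ELISA after 24 h treatment of human bronchial epithelial cell/dermal fibroblast cultures, analysed versus DMSO. Overt cytotoxicity checked in parallel cultures by sulforhodamine B staining.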

[6] = read-out: Interleukin-8 (IL8), CXCL8 (gene 3576); assay: BSK_BF4T_IL8: BioMAP Diversity Plus: BF4T Assay for Interleukin-8 (IL8) Biomarker Activity (AID 2284263); conditions: primary human bronchial epithelial cells with fibroblasts
Outline: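 Human bronchial epithelial cells with dermal fibroblasts co-culture; IL-8 measured by ELISA 24 hours after dosing, fitted vs DMSO. Cytotoxicity tracked in parallel cultures by SRB total-protein staining.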

[7] = read-out: Interleukin-1 alpha (IL1a), IL1A (gene 3552); assay: BSK_BF4T_IL1a: BioMAP Diversity Plus: BF4T Assay for Interleukin-1 alpha (IL1a) Biomarker Activity (AID 2284264); conditions: primary human bronchial epithelial cells with fibroblasts
Outline: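 ELISA read-out of IL-1α from bronchial epithelial cell/dermal fibroblast co-cultures 24 h after compound addition. Increases scored against DMSO negative control. Cytotoxicity monitored by sulforhodamine B staining of parallel cultures.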

Decorin, DCN (gene 1634) = assay: BSK_MyoF_Decorin: BioMAP Diversity Plus: MyoF Assay for Decorin Biomarker Activity (AID 2284265); conditions: primary human lung fibroblasts
Outline: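 In this multiplexed fibroblast system, secreted or surface decorin is detected by ELISA one day after dosing, with increases scored against the DMSO vehicle.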

Measured: AC50

NS(=O)(=O)C(F)(F)C(F)(F)C(F)(F)C(F)(F)C(F)(F)C(F)(F)C(F)(F)C(F)(F)F
inactive: CD69, CD69 (gene 969) | Decorin, DCN (gene 1634)
active: [1] 46.3 µM and 55.1 µM | CD69, CD69 (gene 969) 10 µM | [2] 20.4 µM and 12.6 µM | [3] 47.9 µM and 42 µM | [4] 47.2 µM and 36 µM | [5] 53 µM and 50.7 µM | CD90, THY1 (gene 7070) 30 µM and 21.8 µM | [6] 49.2 µM and 48.2 µM | [7] 44.9 µM and 24.2 µM | Decorin, DCN (gene 1634) 52.9 µM

O=S(=O)(O)C(F)(F)C(F)(F)C(F)(F)C(F)(F)C(F)(F)C(F)(F)F
inactive: all assays above

O=C(O)C(F)(F)C(F)(F)C(F)(F)C(F)(F)C(F)(F)C(F)(F)C(F)(F)C(F)(F)C(F)(F)F
active: [1] 46.7 µM and 54.8 µM | CD69, CD69 (gene 969) 45.3 µM and 42 µM | [2] 9.59 µM and 12.1 µM | [3] 9.32 µM and 8.22 µM | [4] 11.6 µM and 14.5 µM | [5] 54.6 µM | CD90, THY1 (gene 7070) 19 µM and 19.4 µM | [7] 14.3 µM and 48 µM | Decorin, DCN (gene 1634) 23.6 µM and 22.3 µM
inactive: [5] | [6]
